# Screens from PubChem.
# HER2 expr 66K: inhibitors of Her2 protein expression, primary screen, SKBR-3 cells, AlphaScreen, 66K library | Receptor tyrosine-protein kinase erbB-2 (Homo sapiens), P04626 | SKBR-3 HER2 protein level, 18-24 h; stronger effect = lower value | HER2 level % of control, % at 10 µM | actives 0.69% (n = 65,000) | AID 645, 2007;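 active = HER2 level under 5% of the carrier-only control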;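 also: 100% = DMSO carrier and 0% = 500 nM PU-H71 HSP90 inhibitor; lower value means stronger loss of Her2 protein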
# SK-BR-3 tox 24h: SK-BR-3 proliferation inhibitors, primary screen, cell-based, human, 24 h | SK-BR-3 viability, CellTiter-Glo ATP luminescence; stronger effect = lower value | viability, % at 10 µM | actives 0.47% (n = 41,000);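 active = viability at or below the median of all test compounds minus 3 SD, in both replicates if run twice, cut at about 45% in these data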;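 also: 100% = median untreated cell wells and 0% = median positive control drug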
# Cdc25B inh: inhibitors of Cdc25B phosphatase catalytic domain, primary screen, biochemical, OMFP fluorescence; M-phase inducer phosphatase 2 (Homo sapiens), P30305; recombinant Cdc25B, OMFP fluorescence Ex485/Em525; inhibition, %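 (compounds tested at 10 µM final in the well)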; actives 0.1% (n = 65,000); in the data active = inhibition above about 50%
# DUSP1 inh: MKP-1 phosphatase inhibitors, primary screen, biochemical, in vitro | Dual specificity protein phosphatase 1 (Homo sapiens), P28562 | recombinant MKP-1, OMFP hydrolysis fluorescence | inhibition, %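 (compounds tested at a single concentration somewhere between 10 and 100 µM)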 | actives 0.15% (n = 65,000) | AID 374, 2006;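 active = inhibition above about 50%, limit read from the data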;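 also: 0% = DMSO max control wells and 100% = wells with enzyme stopped by NaOH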
# Hsp90 block: tumor Hsp90 inhibitors, primary screen, cell lysate, fluorescence polarization, NCI-N417 lysate. Heat shock protein HSP 90-alpha (Homo sapiens), P07900. Cy3B-geldanamycin FP displacement. inhibition, % at 30 µM. actives 0.35% (n = 64,000);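 active = inhibition above 50%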;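 also: 0% = tracer plus lysate wells and 100% = tracer alone without lysate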
# * = called active by the depositor; . = not tested or not shown. Sampled rows, rich in hits. Any-hit rate of the full collection: about 1.5%.
SMILES,HER2 expr 66K,SK-BR-3 tox 24h,Cdc25B inh,DUSP1 inh,Hsp90 block
C=C(C)COc1ccc(-c2n[nH]c(C)c2Oc2ccccc2OC)c(O)c1,-6.3*,97,-6,15,-1
O=C(NCc1ccco1)C(Cc1ccccc1)N1C(=O)c2ccccc2C1=O (stereo unspecified),-20*,.,-4,16,0
c1ccc2c(N3CCCCC3)nc(N3CCCC3)nc2c1,58,.,-3,-8,-2
Cc1ccc2c(c1)CCCN2C(=O)c1ccoc1C,-29*,87,-6,2,.
CCCCOc1ccc(C(=O)NCC(=O)NCC(=O)OCC)cc1,82,95,91*,-25,0
[N-]=[N+]=CC(=O)CC(c1ccccc1)N1C(=O)c2ccccc2C1=O (stereo unspecified),-28*,88,-6,-1,-7
Cc1nn(C)c(C)c1Sc1ccc(Br)cc1,-9.0*,56,4,18,0
CCc1c(C)[nH]c2ccccc2c1=O,127,100,11,-4,0
O=C(NCc1ccco1)C1CCN(S(=O)(=O)c2cccc3cccnc23)CC1,-17*,.,-6,-4,-3
CC(CCc1ccc(O)cc1)NCCc1ccc(O)c(O)c1 (stereo unspecified),.,.,.,.,61*
COc1cc(NCC(O)CN(CC(C)C)CC(C)C)c2nc(C)ccc2c1 (stereo unspecified),.,.,.,.,5
Cn1c(=O)c2c(SCc3cccc(C(F)(F)F)c3)nc(-c3ccco3)nc2n(C)c1=O,-4.9*,.,-4,37,0
Cc1ccc(Nc2ncc3c(n2)CC(c2ccco2)CC3=O)c(C)c1 (stereo unspecified),125,84,78*,27,1
C[C@H](Cc1ccc(O)c(O)c1)[C@@H](C)Cc1ccc(O)c(O)c1,.,.,.,.,98*
Cc1c(/C(O)=C2/C(=O)C(=O)N(CCCN3CCOCC3)C2c2ccncc2)cnn1-c1ccccc1 (stereo unspecified),117,91,21,-17,-3
CN(C)c1ccc(N=Cc2nc(-c3ccccc3)oc2O)cc1,85,75,11,8,54*
N[C@@H](Cc1ccc(O)c(O)c1)C(=O)O,.,.,.,.,30
CCN1C(=O)C(C(=O)Nc2ccc(OC)cc2)C2CC1(C)Oc1ccccc12 (stereo unspecified),93,85,6,1,2
CCCCOCCCNC(=O)CN1C(=O)c2ccccc2C1=O,-21*,96,1,4,.
COc1ccc(N2C(=O)CSC23C(=O)N2CCCc4cccc3c42)cc1 (stereo unspecified),94,87,-8,-18,67*
CCCCN(CC)S(=O)(=O)c1ccc(C(=O)Nc2nnc(-c3cccs3)o2)cc1,64,75,-11,-10,1
CS(=O)(=O)c1ncc(Cl)c(C(=O)Nc2ccc(N3CCOCC3)cc2)n1,-1.6*,70,-8,1,17
Fc1ccc(-c2nnc3ccc(N4CCc5ccccc5C4)nn23)cc1,78,.,-10,24,-3
O=C(CCn1[nH]c(=O)c2ccccc2c1=O)OC1CCCCC1,-24*,82,4,27,0
CC(C)NC[C@H](O)COc1ccc(CC(N)=O)cc1,.,.,.,.,3
SMILES,HER2 expr 66K,SK-BR-3 tox 24h,Cdc25B inh,DUSP1 inh,Hsp90 block
COCCOC(=O)c1c(C)nc(SCC(=O)Nc2ccc(C)cc2)c(C#N)c1-c1ccco1,64,76,16,-18,-4
COc1cc(Nc2c3ccc(Cl)cc3nc3ccc(OC)cc23)c2ncccc2c1,.,.,.,.,14
CC(Cc1ccc(O)c(O)c1)C(C)Cc1ccc(O)c(O)c1 (stereo unspecified),108,97,3,22,103*
C[N+](C)(C)CCC(=O)c1cccc2ccccc12,.,.,.,.,0
OC(CN1CCN(c2cccc(C(F)(F)F)c2)CC1)c1c[nH]c2ccccc12 (stereo unspecified),-22*,75,2,21,-7
O=C(NC1CC1)c1c[nH]c2ccc(S(=O)(=O)Nc3cccc(C(F)(F)F)c3)cc2c1=O,94,.,0,52*,-2
CSc1nc(N)c2ncn([C@@H]3O[C@H](COP(=O)(O)OP(=O)(O)O)[C@H](O)C3O)c2n1 (stereo partly specified),.,.,.,.,-2
COc1ccc(C2C3=C(CCCC3=O)Nc3nc4ccccc4n32)c(OC)c1OC (stereo unspecified),74,70,3,3,0
Cc1nnc(SCC(=O)c2c(N)n(C)c(=O)n(C)c2=O)n1Cc1ccccc1,-33*,.,-13,25,-2
N#CC(C#N)=c1ccc2c(c1)NC1(CCCCC1)N=2,-26*,52,-15,25,10
O=c1cccc(-c2ccccc2)[nH]1,-26*,100,-13,-21,1
CCCCOC(=O)CCn1[nH]c(=O)c2ccccc2c1=O,91,91,5,-3,-10
CCc1ccc(-c2nc(CN3CCCC(C(=O)NCCc4ccc(OC)c(OC)c4)C3)c(C)o2)cc1 (stereo unspecified),-23*,.,-33,36,-4
[N-]=[N+]=Nc1ccc(C(=O)CSC[C@H](NC(=O)CC[C@H](N)C(=O)O)C(=O)NCC(=O)O)cc1,.,.,.,.,2
CCn1c(CSc2nccn2C)nc2cc(C(=O)O)ccc21,92,.,-4,6,89*
COc1ccc(S(=O)(=O)N(C)CC(=O)N2CCC(C(N)=O)CC2)cc1Cl,76,90,-4,-28,73*
CCOC(=O)N1CCN(C(=O)Cc2ccc(Cl)cc2)CC1,93,98,-5,0,-6
[N-]=[N+]=CC(=O)CCCN1C(=O)c2ccccc2C1=O,101,87,0,-21,-1
Cn1c(=O)oc2cc(S(=O)(=O)NCc3ccccn3)ccc21,105,.,-10,5,0
Cc1occc1-c1nnc(SCC(=O)c2c(N)n(Cc3ccccc3)c(=O)n(C)c2=O)n1C,87,.,-2,23,-5
CC(C)c1nnc(NC(=O)CCS(=O)(=O)c2nc(-c3cccs3)cc(C(F)(F)F)n2)s1,-19*,92,1,4,-1
COc1cc(NCCCN(CC(C)C)CC(C)C)c2ncccc2c1Cl,.,.,.,.,10
CCOP(=O)(c1ccccc1Cl)C1(O)CCCCC1 (stereo unspecified),-28*,82,-3,-17,0
CCCCS(=N)(=O)CC[C@H](N)C(=O)O (stereo partly specified),.,.,.,.,-1
O=C(CSc1nc2ccccc2c(=O)[nH]1)N1CCOCC1,118,24*,-16,6,0
CCc1nccn1S(=O)(=O)c1ccc(Br)cc1Br,102,90,8,-15,-2
